These molecules were tested on CDK7. Details: read-out: apparent Kd; compound concentrations:100 nM and 1000 nM (sheet 'Samples'); n = 1.
Design: species or system human, MV4-11 + K-562 + COLO205 + SK-N-BE2 + OVCAR-8
`NCCNS(=O)(=O)c1ccc(-c2ccnc3[nH]ccc23)cc1` [GSK977617A] was tested, and the potency estimated from few doses was 159 nM. For `O=C1NC(=O)C(N2CCc3ccccc32)=C1c1ccccc1Cl` [SB-373598], the potency estimated from few doses was 93.7 nM. `Cl.Cl.NCC(C(=O)Nc1cc(Br)c(-c2ccnc3[nH]ccc23)s1)c1ccccc1.NCC(C(=O)Nc1cc(Br)c(-c2ccnc3[nH]ccc23)s1)c1ccccc1` (centres unmarked) [GSK1269851A] showed a potency estimated from few doses of 44.7 nM. `CC(C)N1CCC(n2cnc(-c3ccc(F)cc3)c2-c2ccnc(N)n2)CC1` [SB-223132] was tested, and the potency estimated from few doses was 310 nM. For `CN1C[C@@H]2Cn3c(c(C4=C(c5cn(C)c6ccccc56)C(=O)NC4=O)c4ccccc43)C[C@H]2C1.Cl` [RO0320234-001], the potency estimated from few doses was 137 nM. `Cc1ccc2c(-c3ccncc3)c(-c3ccc(F)cc3)nn2c1.Cl` [GW461484A] was tested, and the potency estimated from few doses was 288 nM.

These molecules were tested on CHEK1. Details: read-out: apparent Kd; compound concentrations:100 nM and 1000 nM (sheet 'Samples'); n = 1.
Design: species or system human, MV4-11 + K-562 + COLO205 + SK-N-BE2 + OVCAR-8
In the case of `NCCNS(=O)(=O)c1ccc(-c2ccnc3[nH]ccc23)cc1` [GSK977617A], the potency estimated from few doses is reported as 2250 nM. Molecule `O=C1NC(=O)C(N2CCc3ccccc32)=C1c1ccccc1Cl` [SB-373598] has a potency estimated from few doses of 999 nM. For `Cl.Cl.NCC(C(=O)Nc1cc(Br)c(-c2ccnc3[nH]ccc23)s1)c1ccccc1.NCC(C(=O)Nc1cc(Br)c(-c2ccnc3[nH]ccc23)s1)c1ccccc1` (centres unmarked) [GSK1269851A], the potency estimated from few doses was 1700 nM. Molecule `CC(C)N1CCC(n2cnc(-c3ccc(F)cc3)c2-c2ccnc(N)n2)CC1` [SB-223132] has a potency estimated from few doses of 1740 nM. `CN1C[C@@H]2Cn3c(c(C4=C(c5cn(C)c6ccccc56)C(=O)NC4=O)c4ccccc43)C[C@H]2C1.Cl` [RO0320234-001] showed a potency estimated from few doses of 1280 nM. With `Cc1ccc2c(-c3ccncc3)c(-c3ccc(F)cc3)nn2c1.Cl` [GW461484A] the potency estimated from few doses was 1870 nM.

What follows are molecules tested on CIT. Details: read-out: apparent Kd; compound concentrations:100 nM and 1000 nM (sheet 'Samples'); n = 1.
Design: species or system human, MV4-11 + K-562 + COLO205 + SK-N-BE2 + OVCAR-8
Work on `CC(C)N1CCC(n2cnc(-c3ccc(F)cc3)c2-c2ccnc(N)n2)CC1` [SB-223132] yielded a potency estimated from few doses of 886 nM. In the case of `Cc1cccc(-c2nc(Nc3ccncc3)c3sccc3n2)n1` [GW869641X], the potency estimated from few doses is reported as 1100 nM. For `CCn1c(-c2nonc2N)nc2c(C#CC(C)(C)O)nc(OCCN)cc21.CCn1c(-c2nonc2N)nc2c(C#CC(C)(C)O)nc(OCCN)cc21.Cl.Cl` [GSK902056A], the potency estimated from few doses was 1340 nM. With `Cc1ccc2c(-c3ccncc3)c(-c3ccc(F)cc3)nn2c1.Cl` [GW461484A] the potency estimated from few doses was 2120 nM.

What follows are molecules tested on CLK1. Details: read-out: apparent Kd; compound concentrations:100 nM and 1000 nM (sheet 'Samples'); n = 1.
Design: species or system human, MV4-11 + K-562 + COLO205 + SK-N-BE2 + OVCAR-8
`NCCNS(=O)(=O)c1ccc(-c2ccnc3[nH]ccc23)cc1` [GSK977617A] was tested, and the potency estimated from few doses was 294 nM. `O=C1NC(=O)C(N2CCc3ccccc32)=C1c1ccccc1Cl` [SB-373598] showed a potency estimated from few doses of 275 nM. In the case of `Cl.Cl.NCC(C(=O)Nc1cc(Br)c(-c2ccnc3[nH]ccc23)s1)c1ccccc1.NCC(C(=O)Nc1cc(Br)c(-c2ccnc3[nH]ccc23)s1)c1ccccc1` (centres unmarked) [GSK1269851A], the potency estimated from few doses is reported as 449 nM. `CC(C)N1CCC(n2cnc(-c3ccc(F)cc3)c2-c2ccnc(N)n2)CC1` [SB-223132] was tested, and the potency estimated from few doses was 572 nM. `CNC(=O)c1ccccc1Nc1nc(Nc2ccc(N3CCOCC3)cc2)ncc1Cl.Cl` [GSK1576028A] gave a potency estimated from few doses of 260 nM. `CN1C[C@@H]2Cn3c(c(C4=C(c5cn(C)c6ccccc56)C(=O)NC4=O)c4ccccc43)C[C@H]2C1.Cl` [RO0320234-001] was tested, and the potency estimated from few doses was 162 nM. `Cc1ccc2c(-c3ccncc3)c(-c3ccc(F)cc3)nn2c1.Cl` [GW461484A] showed a potency estimated from few doses of 548 nM.

Each molecule was assayed on CLK4. Details: read-out: apparent Kd; compound concentrations:100 nM and 1000 nM (sheet 'Samples'); n = 1.
Design: species or system human, MV4-11 + K-562 + COLO205 + SK-N-BE2 + OVCAR-8
For `NCCNS(=O)(=O)c1ccc(-c2ccnc3[nH]ccc23)cc1` [GSK977617A], the potency estimated from few doses was 413 nM. Molecule `O=C1NC(=O)C(N2CCc3ccccc32)=C1c1ccccc1Cl` [SB-373598] has a potency estimated from few doses of 246 nM. `Cl.Cl.NCC(C(=O)Nc1cc(Br)c(-c2ccnc3[nH]ccc23)s1)c1ccccc1.NCC(C(=O)Nc1cc(Br)c(-c2ccnc3[nH]ccc23)s1)c1ccccc1` (centres unmarked) [GSK1269851A] showed a potency estimated from few doses of 1070 nM. For `CC(C)N1CCC(n2cnc(-c3ccc(F)cc3)c2-c2ccnc(N)n2)CC1` [SB-223132], the potency estimated from few doses was 686 nM. In the case of `CNC(=O)c1ccccc1Nc1nc(Nc2ccc(N3CCOCC3)cc2)ncc1Cl.Cl` [GSK1576028A], the potency estimated from few doses is reported as 321 nM. `CN1C[C@@H]2Cn3c(c(C4=C(c5cn(C)c6ccccc56)C(=O)NC4=O)c4ccccc43)C[C@H]2C1.Cl` [RO0320234-001] gave a potency estimated from few doses of 500 nM.

What follows are molecules tested on CSK. Details: read-out: apparent Kd; compound concentrations:100 nM and 1000 nM (sheet 'Samples'); n = 1.
Design: species or system human, MV4-11 + K-562 + COLO205 + SK-N-BE2 + OVCAR-8
`NCCNS(=O)(=O)c1ccc(-c2ccnc3[nH]ccc23)cc1` [GSK977617A] was tested, and the potency estimated from few doses was 757 nM. Molecule `O=C1NC(=O)C(N2CCc3ccccc32)=C1c1ccccc1Cl` [SB-373598] has a potency estimated from few doses of 273 nM. Molecule `Cl.Cl.NCC(C(=O)Nc1cc(Br)c(-c2ccnc3[nH]ccc23)s1)c1ccccc1.NCC(C(=O)Nc1cc(Br)c(-c2ccnc3[nH]ccc23)s1)c1ccccc1` (centres unmarked) [GSK1269851A] has a potency estimated from few doses of 674 nM. Work on `CC(C)N1CCC(n2cnc(-c3ccc(F)cc3)c2-c2ccnc(N)n2)CC1` [SB-223132] yielded a potency estimated from few doses of 898 nM. With `CN1C[C@@H]2Cn3c(c(C4=C(c5cn(C)c6ccccc56)C(=O)NC4=O)c4ccccc43)C[C@H]2C1.Cl` [RO0320234-001] the potency estimated from few doses was 552 nM. In the case of `Cc1ccc2c(-c3ccncc3)c(-c3ccc(F)cc3)nn2c1.Cl` [GW461484A], the potency estimated from few doses is reported as 893 nM.
